Reference: PubChem BioAssay AID1233 (SRMLSC, 2008)
Potency and affinity values are given separately. Activity calls are given as the source filed them.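 Rule for the calls: active = a dose-response curve fit returns a half-maximal inhibitory concentration, extrapolated values included; inactive = the fit returns no such concentration.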

biological target: HMG-CoA reductase [Enterococcus faecalis] (UniProt Q9FD70); test: inhibitors of E. faecalis class II HMGR, confirmation, biochemical, Enterococcus faecalis (AID 1233); conditions: purified E. faecalis HMGR, NADPH absorbance 340 nm kinetics; series mostly up to 100 µM

outcome, inactive:
O=C(O)c1cc(N/N=C/C(Cl)=C/c2ccccc2)ccc1Cl
Cc1cc(C=O)c2c(c1)C=CC1(Oc3ccccc3C(=O)N1C)O2 (stereo not drawn)
CCOC(=O)c1sc(NC(=O)CSc2nccc(C)n2)nc1C
Cc1ccc(C(=O)O)cc1S(=O)(=O)N1CCC(C(=O)O)CC1
O=C(COc1ccccc1C(=O)N/N=C\c1ccc(O)c(O)c1)N/N=C/c1ccc(O)c(O)c1
Brc1ccc(CSc2nnc3ccccn23)cc1
COc1cc(SC)ccc1C(=O)NCc1ccc(C)cc1
CCOC(=O)C1(O)CC(C)=NN1C(=O)c1cccc(Br)c1 (stereo not drawn)
Cc1cc(Nc2cccc([N+](=O)[O-])c2)c2ccccc2n1
S=C(NCc1ccccc1)N1CCN(c2cccc(Cl)c2)CC1
CCOC(=O)c1c(C)nc2ccc(C)cn12
CCOC(=O)C(C(=O)OCC)C1CCS(=O)(=O)C1 (stereo not drawn)
Cc1ccc(N2CCN(C(=O)c3ccccc3NC(=O)/C=C\C(=O)O)CC2)cc1
NNC(=O)C1CC1c1ccc(Cl)cc1 (stereo not drawn)
COCCn1c(=N)c(C(=O)NCc2ccco2)cc2c(=O)n3cc(C)ccc3nc21
CCOC(=O)C(=O)Nc1ccc([N+](=O)[O-])cc1OC
CCOC(=O)NC(=O)CN1C(=O)NC(C)(c2ccccc2)C1=O (stereo not drawn)
COc1cc(S(=O)(=O)Nc2ccccc2C)ccc1NC(=O)c1ccncc1
CCOC(=O)c1ccc(Nc2nc(C(=O)OCC)nc3ccccc23)cc1
O=C(CN1CCN(Cc2ccc(F)cc2Cl)C1=O)NCCc1ccc(Cl)cc1
COc1ccccc1C(=O)N/C(=C/c1ccc(Br)cc1)C(=O)NCC(=O)O
COc1ccc(NC(=O)c2ccc3c(c2)n(C)c(=O)n3C)cc1
COc1cccc(-c2nnc3sc(-c4cccs4)nn23)c1
O=C(Nc1cccc(Br)c1)c1ccc2nc(N3C(=O)CCC3=O)sc2c1
O=C(Nc1ccccc1)Nc1ccc2ocnc2c1
COc1cc2c(cc1OC)C(C(=O)Nc1ccc3c(c1)OCCO3)C(c1cccnc1)N(C)C2=O (stereo not drawn)
Nc1ccc(C(=O)Nc2ccc(OC(F)(F)C(F)F)c(NC(=O)c3ccc(N)cc3)c2)cc1
N#CC(C#N)=Cc1cc2ccccc2nc1N1CCOCC1
COc1cc(OC)cc(C(=O)N[C@H](C(=O)OCn2nnc3ccccc3c2=O)C(C)C)c1
COC(=O)C1=C(C)NC(C)=C(C(=O)OC)C1C1CC=CCC1 (stereo not drawn)
CO/N=C/c1ccc(N2CCCC2)c([N+](=O)[O-])c1
COc1ccc(Nc2nc3c(C)cccn3c(=O)c2C=NCc2ccccc2)cc1
CCc1ccc(NC(=O)CN(c2cccc(C)c2)S(C)(=O)=O)cc1
Cc1ccc(/C=C/C(=O)O)cc1S(=O)(=O)NCCCO
CCCCC(=O)Nc1cc(OCC)c(NC(=S)NC)cc1OCC
O=C1c2ccccc2NC(c2ccc(Cl)cc2Cl)N1O (stereo not drawn)
CCN(CC)CCNC(=O)C(=O)NCC1OCCN1C(=O)c1ccc2c(c1)OCO2 (stereo not drawn)
COc1ccc(Cn2c(=O)sc3ccccc3c2=O)cc1
